Hits are enriched below; roughly 5.7% of the tested compounds scored in any of these assays.
TGFb inhibitor = TGF-b pathway inhibition; Potency, µM (titrated, usually from 46.1 µM), most hits filed as inhibitors; 1.2% of 410,000 active; HepG2 CAGA-GFP TGF-b/SMAD3 reporter, GFP fluorescence, 18 h; TGF-beta stimulated, 500 pg/mL final; AID 588855; further: nearly all actives have a fitted effect of over 65% in size
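First, reporter cells (HEPG2 CAGA-GFP) rested 2 h at 37 degrees C. Next, compounds were pinned in and TGF-beta added to 500 pg/mL final. After 18 h, GFP was imaged per cell and summed per well.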
S2 tox = cell viability loss in ATXN counter-screen. S2 cells (HEK-293 line with an ATXN2-luciferase reporter) viability, CellTiter-Fluor protease fluorescence, 24 h. Potency, µM (doses to about 56.7 µM), actives largely listed as cytotoxic. 0.49% of 400,000 active. AID 651635; further: nearly all actives have a fitted effect of over 40% in size
IL1B secr inh = blocks inflammasome-driven IL-1 beta release; THP-1 LPS/ATP IL-1B secretion, AlphaLISA, 16 h; stronger effect = lower value; activity change, % at 57.5 µM; 4.7% of 360,000 active; in the data active means activity change below about -50%; inconclusive means mostly about -30% to -49%
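Secreted IL-1B measured by AlphaLISA bead assay after 16 h compound exposure of THP-1 cells; compounds (final up to 57.5 uM) added 1 h before LPS (250 ng/mL) and ATP (1.25 mM) stimulation; lower signal means less secretion.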
HepG2 viability = HepG2 cytotoxicity, counter-screen for TGF-b inhibitors; 0.76% of 410,000 active; HepG2 CAGA-GFP viability, ATP luminescence, 18 h; Potency, µM (series often up to 46.1 µM), actives largely listed as cytotoxic; AID 588856
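CellTiter-Glo luminescence gave cytotoxicity after 18 hours at 37 degrees C. The cells were HepG2 CAGA-GFP in 1% FBS DMEM, stimulated with 500 pg/mL TGF-beta after compound addition. %Activity was normalised to no-cell wells (complete cell-killing) and DMSO (no toxicity), and curves were fitted and classified.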
ATXN2 expr inh = ATXN2 expression inhibition | HEK-293 ATXN2-luciferase reporter, luminescence, 24 h | Potency, µM (doses to about 57 µM), most hits filed as inhibitors | 0.72% of 360,000 active | AID 1745845; further: nearly all actives have a fitted effect of over 55% in size
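ATXN2-luciferase reporter cells (luciferase flanked by upstream and downstream ATXN2 gene portions) were treated 24 h at 37 °C with compounds at up to 57 uM. SteadyGlo luminescence gave expression; GF-AFC fluorescence gave viability.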
Of the large screens only hits and unclear results are named; the others gave an inactive call. Unless noted, the call rests on the fitted dose curve; in most records, active means well fitted curve in the direction sought with a large enough effect; inconclusive means small, poorly fitted or top-dose-only effect, or another doubt; inactive means no such curve, though single readings can be large; an effect the other way counts as inactive or inconclusive.

Cc1ccc(NS(=O)(=O)c2cc(C(=O)Nc3cccc([N+](=O)[O-])c3)ccc2C)cc1	TGFb inhibitor inconclusive, IL1B secr inh -80
COc1ccc(-c2nc(N3CCOCC3)nc3n[nH]c(N)c23)cc1	TGFb inhibitor 11.2µM, IL1B secr inh -70.3
O=C(Nc1ccccc1[N+](=O)[O-])OCC=Cc1ccccc1	S2 tox inconclusive, IL1B secr inh -54 (no result: ATXN2 expr inh)
Cc1ccccc1OCc1ccc(-c2nc(C#N)c(NCc3cccnc3)o2)o1	TGFb inhibitor inconclusive, S2 tox inconclusive, ATXN2 expr inh 32µM (no result: IL1B secr inh)
Cc1ccc(NC(/C=C/N(C)C)=C/C(=O)C(F)(F)F)c(C)c1	TGFb inhibitor 20µM
COc1ccccc1/C=C1\SC(=S)N(CCC(=O)N2CCN(C)CC2)C1=O	TGFb inhibitor inconclusive, S2 tox inconclusive, IL1B secr inh -58.8
COc1ccc(-c2cc(C(=O)N/N=C/c3ccc4c(c3)OCO4)c3ccccc3n2)c(OC)c1	HepG2 viability 11µM
Cc1ccc(NC(=O)CN(C)C(=O)Cc2ccc(Cl)c(Cl)c2)cc1	none
COc1ccc(NC(=O)c2oc3ccccc3c2NC(=O)C(C)(C)C)cc1	IL1B secr inh -55
Cc1ccccc1NC(=O)CN1CCC(n2nnc3ccccc32)CC1	none
NC(=O)C1CCN(c2nc(-c3ccccc3)nc3ccccc23)CC1	IL1B secr inh -54
CCOC(=O)c1ccc(N2C(=O)c3n[nH]c(-c4ccco4)c3C2c2cccc(OC)c2)cc1 (stereo not drawn)	TGFb inhibitor 4.47µM, S2 tox inconclusive, ATXN2 expr inh inconclusive (no result: IL1B secr inh)
CC(c1ccccc1)N1C(=O)/C(=C/c2ccncc2)SC1=S (stereo not drawn)	TGFb inhibitor inconclusive, S2 tox 22.4µM, IL1B secr inh -50.1 (no result: ATXN2 expr inh)
O=S(=O)(Cc1ccccc1)N(O)c1ccccc1	IL1B secr inh -63
COC(=O)N1C(=O)[C@](c2ccccc2)(C2CCCC2)N1C(=O)OC	TGFb inhibitor inconclusive, S2 tox inconclusive, IL1B secr inh -95.6
N=c1n(CCN2CCCC2)c2ccccc2n1CC(O)c1ccco1 (stereo not drawn)	S2 tox inconclusive
COc1cc2c(cc1OC)C(C)N(C(=O)c1sccc1C)CC2 (stereo not drawn)	IL1B secr inh inconclusive
CC(C)c1ccc(/C=C2\SC(=S)N(CCC(=O)N3CCCCC3CCO)C2=O)cc1 (stereo not drawn)	S2 tox inconclusive, IL1B secr inh -51.3 (no result: ATXN2 expr inh)
CCCC(=O)N1c2nc(-c3ccco3)nn2C2(CCCCC2)[C@@H]2CCCC[C@@H]21	TGFb inhibitor inconclusive (no result: S2 tox, IL1B secr inh, ATXN2 expr inh)
Cc1cc(C)c(/C=C/c2onc(C)c2S(=O)(=O)N2CCC(C(=O)N3CCN(c4ccccc4)CC3)CC2)c(C)c1	none (no result: S2 tox, IL1B secr inh, ATXN2 expr inh)
COc1ccc(N2CCN(c3nc(NCCc4ccc(OC)c(OC)c4)nc(OC)n3)CC2)cc1	TGFb inhibitor inconclusive, S2 tox inconclusive, IL1B secr inh inconclusive, ATXN2 expr inh 28.2µM
CCc1cc(-c2[nH]ncc2-c2ccc(OC)cc2)c(O)cc1O	IL1B secr inh -83.0, ATXN2 expr inh inconclusive
COc1ccc(NC(=O)C2CCCN(c3nnc(C)c4c(C)n(-c5ccccc5)nc34)C2)cc1Cl (stereo not drawn)	TGFb inhibitor 15.8µM, S2 tox 11.2µM, HepG2 viability 17.8µM, ATXN2 expr inh 12.6µM (no result: IL1B secr inh)
Cc1ccc(Cl)cc1-n1ncc2c(NCCc3ccccc3)ncnc21	TGFb inhibitor inconclusive, S2 tox inconclusive, ATXN2 expr inh inconclusive (no result: IL1B secr inh)
CCOc1ccc(NC2=C(OC)C(=O)c3ccccc3C2=O)cc1	TGFb inhibitor 11.2µM, S2 tox inconclusive, IL1B secr inh -83.3
CC(=O)c1ccc(NS(=O)(=O)c2ccc(C)cc2)cc1	none
O=C(C[n+]1ccncc1)c1ccc2ccccc2c1	none (no result: S2 tox, IL1B secr inh, ATXN2 expr inh)
CSC1=N/C(=C\c2ccc(Cl)cc2)C(=O)N1N(C)C	TGFb inhibitor inconclusive (no result: IL1B secr inh)
Cc1c(-c2nc(-c3ccc4c(c3)OCO4)no2)nnn1-c1ccc(C(C)C)cc1	none (no result: S2 tox, IL1B secr inh, ATXN2 expr inh)
Cn1nnnc1SCC(=O)NCCc1ccc(Cl)cc1	HepG2 viability 15.8µM
Cc1ccc(NC(=O)CS(=O)CC(=O)NC(C)CCc2ccco2)cc1Cl (stereo not drawn)	none
COc1ccc(/C=N/n2cnc3c([nH]c4ccc(C)cc43)c2=O)cc1CN1CCCC1	TGFb inhibitor inconclusive, IL1B secr inh -102.1 (no result: S2 tox, ATXN2 expr inh)
COc1cccc(NC(=S)N2CCC(c3ccc(C)cc3)C2)c1 (stereo not drawn)	IL1B secr inh -78
CCCCn1cc(S(=O)(=O)c2ccc(CC)cc2)c(=O)c2cc(F)c(N3CCCC(C)C3)cc21 (stereo not drawn)	none (no result: S2 tox, IL1B secr inh, ATXN2 expr inh)
COc1ccc(CCNC(=O)CSc2nnc3ccccn23)cc1	TGFb inhibitor 0.447µM
Cc1ccc(C)c(N2CCN(C(=O)c3ccc(N4CCOCC4)c([N+](=O)[O-])c3)CC2)c1	IL1B secr inh -51
COc1ccc(Nc2nn3c(=O)c4cc5c(cc4nc3s2)OCO5)c(OC)c1	none (no result: IL1B secr inh)
CC(=O)SCC(CC(=O)c1ccc(C)cc1)C(=O)O (stereo not drawn)	none (no result: TGFb inhibitor, IL1B secr inh, HepG2 viability)
CCC1CN(Cc2cn[nH]c2-c2ccccc2)Cc2cc(OC)ccc2O1 (stereo not drawn)	none (no result: TGFb inhibitor, IL1B secr inh, HepG2 viability, ATXN2 expr inh)
Cc1ccc(/C=C2\SC(=S)N(CCCC(=O)Nc3ccccc3C(=O)O)C2=O)cc1	ATXN2 expr inh 13µM
CN(C)C(=O)CCc1ccc2c3c([nH]c2c1)[C@]1(CCc2ccccc2)[C@@H](C(=O)N2CCCCC2)C[C@H](CC(=O)NCc2ccco2)C(=O)N1CC3	none
CCN(CC)CCN(C)c1ccc(/C=C/c2ccnc3ccccc23)cc1	TGFb inhibitor inconclusive (no result: S2 tox, IL1B secr inh, ATXN2 expr inh)
CC[C@]12c3[nH]c4ccccc4c3CCN1C(=O)C(CC(=O)NCc1cccc(C(F)(F)F)c1)C[C@@H]2C(=O)N1CCN(C(=O)c2ccco2)CC1 (stereo partly drawn)	S2 tox inconclusive, IL1B secr inh -52
Cc1nnc2sc(SCc3cccc(Cl)c3)nn2c1=O	IL1B secr inh -100
CCOC(=O)c1ccc(NC(=O)Nc2ccc(OC)c(OC)c2)cc1	none
Cc1ccc(S(=O)(=O)N2CCN(CC(=O)N/N=C\c3ccc(Cl)c([N+](=O)[O-])c3)CC2)cc1	TGFb inhibitor inconclusive, IL1B secr inh inconclusive
Cc1ccc(C(=O)NCc2ccc3c(c2)CCN3C(=O)c2ccc(C)cc2)cc1	none (no result: S2 tox, IL1B secr inh, ATXN2 expr inh)
O=C(CCN1C(=O)/C(=C/c2ccccc2)SC1=S)NNC(=O)c1ccncc1	none
CC(C)Cc1nc2cc(NS(=O)(=O)N(C)C)cc(C(=O)N3CC4(C)CC3CC(C)(C)C4)c2n1C (stereo not drawn)	none (no result: TGFb inhibitor, IL1B secr inh, HepG2 viability, ATXN2 expr inh)

Source: PubChem
